# Test results reported in PubChem BioAssay (NCATS).
# Records with an inconclusive call do not appear. A call without a number means that no potency is given here. The source made the active and inactive calls. Unless noted, the call rests on the fitted dose curve; in most records, active means well fitted inhibition curve with a large enough effect; inconclusive means small, poorly fitted or top-dose-only effect; inactive means flat fitted curve, though single readings scatter.
# Key:
# [1] = S16 Schwann cell PMP22 intronic element beta-lactamase assay (AID 624044; calls by dose curve; further: nearly all actives have a fitted effect of over 15% in size); conditions: S16 rat Schwann cells, PMP22 element beta-lactamase FRET, 24 h; ratio activity, negative = inhibition: at 38.3 µM (top of the series) unless noted
# Outline: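 Rat S16 Schwann cells with beta-Lac driven by a PMP22 intronic element, compound-treated 24 h at 37 °C. LiveBLAzer FRET B/G read: 460 nm normalized to potassium clavulanate vs DMSO; 535 nm FRET as viability; concentration-effect curves classified.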
# [2] = system: ATS189; experiment: qHTS profiling for inhibitors of Plasmodium falciparum proliferation (AID 504749); further: nearly all actives have a fitted effect of over 60% in size; further: potency means the concentration at half of the fitted maximal effect; conditions: P. falciparum in erythrocytes, SYBR Green DNA, 72 h; series mostly up to 28.7 µM
# Outline: (§1)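 Infected RBCs, 0.3% parasitemia/2.5% Hct final; cpd 72 h, 37 C, 5% CO2; lysis buffer with saponin/triton/SYBR Green I, o/n RT dark; FI 485/535; norm. to artemisinin (0.29 uM) and DMSO.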
# [3] = system: C2A; experiment: as above; conditions: P. falciparum in erythrocytes, SYBR Green DNA, 72 h; series mostly up to 28.7 µM
# Outline: as §1
# [4] = system: CP191; experiment: as above; conditions: P. falciparum in erythrocytes, SYBR Green DNA, 72 h; series mostly up to 28.7 µM
# Outline: as §1
# [5] = system: CP192; experiment: as above; conditions: P. falciparum in erythrocytes, SYBR Green DNA, 72 h; series mostly up to 28.7 µM
# Outline: as §1
# [6] = system: CP203; experiment: as above; conditions: P. falciparum in erythrocytes, SYBR Green DNA, 72 h; series mostly up to 28.7 µM
# Outline: as §1
# [7] = system: CP211; experiment: as above; conditions: P. falciparum in erythrocytes, SYBR Green DNA, 72 h; series mostly up to 28.7 µM
# Outline: as §1
# [8] = system: CP217; experiment: as above; conditions: P. falciparum in erythrocytes, SYBR Green DNA, 72 h; series mostly up to 28.7 µM
# Outline: as §1
# [9] = system: CP247; experiment: as above; conditions: P. falciparum in erythrocytes, SYBR Green DNA, 72 h; series mostly up to 28.7 µM
# Outline: as §1
# [10] = system: CP250; experiment: as above; conditions: P. falciparum in erythrocytes, SYBR Green DNA, 72 h; series mostly up to 12.8 µM
# Outline: as §1
# [11] = system: CP252; experiment: as above; conditions: P. falciparum in erythrocytes, SYBR Green DNA, 72 h; series mostly up to 12.8 µM
# Outline: as §1
# [12] = system: CP256; experiment: as above; conditions: P. falciparum in erythrocytes, SYBR Green DNA, 72 h; series mostly up to 28.7 µM
# Outline: as §1
# [13] = system: CP266; experiment: as above; conditions: P. falciparum in erythrocytes, SYBR Green DNA, 72 h; series mostly up to 12.8 µM
# Outline: as §1
# [14] = system: CP269; experiment: as above; conditions: P. falciparum in erythrocytes, SYBR Green DNA, 72 h; series mostly up to 28.7 µM
# Outline: as §1
# [15] = system: CP286; experiment: as above; conditions: P. falciparum in erythrocytes, SYBR Green DNA, 72 h; series mostly up to 28.7 µM
# Outline: as §1
# [16] = system: Dd2; experiment: as above; conditions: P. falciparum in erythrocytes, SYBR Green DNA, 72 h; series mostly up to 28.7 µM
# Outline: as §1
# [17] = system: FAB9; experiment: as above; conditions: P. falciparum in erythrocytes, SYBR Green DNA, 72 h; series mostly up to 28.7 µM
# Outline: as §1
# [18] = system: N140; experiment: as above; conditions: P. falciparum in erythrocytes, SYBR Green DNA, 72 h; series mostly up to 28.7 µM
# Outline: as §1
# [19] = system: PC49; experiment: as above; conditions: P. falciparum in erythrocytes, SYBR Green DNA, 72 h; series mostly up to 28.7 µM
# Outline: as §1
# [20] = system: TAB109; experiment: as above; conditions: P. falciparum in erythrocytes, SYBR Green DNA, 72 h; series mostly up to 12.8 µM
# Outline: as §1
Structure (SMILES),Potency [1],Potency [2],Potency [3],Potency [4],Potency [5],Potency [6],Potency [7],Potency [8],Potency [9],Potency [10],Potency [11],Potency [12],Potency [13],Potency [14],Potency [15],Potency [16],Potency [17],Potency [18],Potency [19],Potency [20]
CCN[C@]1(c2cccs2)CCCCC1=O,inactive,inactive,inactive,inactive,inactive,inactive,inactive,inactive,inactive,inactive,inactive,inactive,inactive,inactive,inactive,inactive,inactive,inactive,inactive,inactive
CC(=O)OCC(=O)[C@@H]1CC[C@H]2[C@H]3CC[C@H]4C[C@@H](O)CC[C@]4(C)[C@@H]3C(=O)C[C@@]12C,inactive,inactive,inactive,inactive,inactive,inactive,inactive,inactive,inactive,inactive,inactive,inactive,inactive,inactive,inactive,inactive,inactive,inactive,inactive,inactive
CN(C)C(=O)Oc1cc(OC(=O)N(C)C)cc([C@@H](O)CNC(C)(C)C)c1,inactive,inactive,inactive,inactive,inactive,inactive,inactive,inactive,inactive,inactive,inactive,inactive,inactive,inactive,inactive,inactive,inactive,inactive,inactive,inactive
CN[C@@H](C)[C@H]1CC[C@@H](N)[C@@H](O[C@@H]2[C@@H](O)[C@@H](O[C@H]3OC[C@@](C)(O)[C@@H](NC)[C@@H]3O)[C@H](N)C[C@@H]2N)O1 (tested in a mixture with another compound),inactive,inactive,inactive,inactive,inactive,inactive,inactive,inactive,inactive,inactive,inactive,inactive,inactive,inactive,inactive,inactive,inactive,inactive,inactive,inactive
O=c1ccc2cc(O[C@H]3O[C@@H](CO)[C@@H](O)[C@@H](O)[C@@H]3O)c(O)cc2o1,–,inactive,inactive,inactive,inactive,inactive,inactive,inactive,inactive,inactive,inactive,inactive,inactive,inactive,inactive,inactive,inactive,inactive,inactive,inactive
CCC(C)C1O[C@]2(C=CC1C)CC1CC(C/C=C(\C)[C@H](OC3CC(OC)C(O[C@H]4CC(OC)[C@@H](O)C(C)O4)C(C)O3)[C@@H](C)/C=C/C=C3\COC4C(O)C(C)=C[C@H](C(=O)O1)[C@@]34O)O2 (some centres undefined),inactive,11.2 µM (active),12.6 µM (active),7.94 µM (active),19 µM (active),13.5 µM (active),12 µM (active),10 µM (active),8.91 µM (active),11.2 µM (active),11.2 µM (active),6.31 µM (active),–,15.1 µM (active),–,11.2 µM (active),–,10 µM (active),–,8.91 µM (active)
C=CC1CN2CCC1CC2C(OC(=O)OCC)c1ccnc2ccc(OC)cc12 (centres undefined),inactive,5.62 µM (active),–,5.01 µM (active),6.75 µM (active),8.49 µM (active),15.1 µM (active),7.94 µM (active),7.94 µM (active),12.6 µM (active),8.91 µM (active),11.2 µM (active),–,9.53 µM (active),5.01 µM (active),5.01 µM (active),10 µM (active),11.2 µM (active),inactive,4.47 µM (active)
COc1cc2c(cc1OC)[C@@]13CCN4CC5=CCOC6CC(=O)N2C1[C@H]6[C@@H]5C[C@@H]43 (some centres undefined),inactive,inactive,inactive,inactive,inactive,inactive,inactive,inactive,inactive,inactive,inactive,inactive,inactive,inactive,inactive,inactive,inactive,inactive,inactive,inactive
O=C1C=C2C=CC3C[C@@]2(O1)C1CCCCN31 (some centres undefined),–,11.2 µM (active),12.6 µM (active),10 µM (active),–,–,13.5 µM (active),8.91 µM (active),11.2 µM (active),12.6 µM (active),11.2 µM (active),11.2 µM (active),10.7 µM (active),15.1 µM (active),11.2 µM (active),11.2 µM (active),–,12.6 µM (active),10 µM (active),5.01 µM (active)
CNC(C)[C@@H](O)c1ccccc1 (some centres undefined),inactive,inactive,inactive,inactive,inactive,inactive,inactive,inactive,inactive,inactive,inactive,inactive,inactive,inactive,inactive,inactive,inactive,inactive,inactive,inactive
Clc1ccc([C@@H](OCCN2CCCCC2)c2ccccc2)cc1,inactive,3.16 µM (active),inactive,–,inactive,–,inactive,inactive,–,inactive,inactive,inactive,inactive,–,3.55 µM (active),4.47 µM (active),inactive,3.98 µM (active),–,–
CC(C)CC(CN)CC(=O)O (centres undefined),inactive,–,–,–,–,–,–,–,–,–,–,–,–,–,–,–,–,–,–,–
COc1cc(N)c(Cl)cc1C(=O)N[C@@H]1CN2CCC1CC2,inactive,inactive,inactive,inactive,inactive,inactive,inactive,inactive,inactive,inactive,inactive,inactive,inactive,inactive,inactive,inactive,inactive,inactive,inactive,inactive
